According to PubChem BioAssay (Tox21):
Unmarked numbers belong to inactive results. Records with an inconclusive call do not appear. Entries that show only a call come without a potency. Activity calls are given as the source filed them. Unless noted, calls come from the whole dose curve; as a rule, active = well fitted curve in the direction sought with a large enough effect in the repeat runs; inconclusive = weak or mixed curves; inactive = no such curve, though single readings can be large; an effect the other way counts as inactive or inconclusive.

Columns and labels:
[1] = qHTS assay to identify small molecule agonists of the estrogen receptor alpha (ER-alpha) signaling pathway in the presence of an antagonist - cell viability counter screen (AID 1259386);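 note: series mostly up to about 92 µM; cells exposed to compounds for 22 h at 37 °C before the viability read; nearly all actives have a fitted effect of over 30% in size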
How it was run: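 Viability counter screen using VM7Luc4E2 (full-length ER-alpha, four ERE-luciferase). The cells were treated with compounds alongside ICI-182,780 10.0nM for 22hr, and live-cell protease fluorescence was quantified with CellTiter-Fluor.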

[2] = biological target: Progesterone receptor (Homo sapiens) (UniProt P06401); assay: qHTS assay to identify small molecule agonists of the progesterone receptor (PR) signaling pathway (AID 1346784; calls by dose curve; note: nearly all actives have a fitted effect of over 30% in size)
Progesterone receptor (Homo sapiens), sequence (P06401 whole entry, looked up): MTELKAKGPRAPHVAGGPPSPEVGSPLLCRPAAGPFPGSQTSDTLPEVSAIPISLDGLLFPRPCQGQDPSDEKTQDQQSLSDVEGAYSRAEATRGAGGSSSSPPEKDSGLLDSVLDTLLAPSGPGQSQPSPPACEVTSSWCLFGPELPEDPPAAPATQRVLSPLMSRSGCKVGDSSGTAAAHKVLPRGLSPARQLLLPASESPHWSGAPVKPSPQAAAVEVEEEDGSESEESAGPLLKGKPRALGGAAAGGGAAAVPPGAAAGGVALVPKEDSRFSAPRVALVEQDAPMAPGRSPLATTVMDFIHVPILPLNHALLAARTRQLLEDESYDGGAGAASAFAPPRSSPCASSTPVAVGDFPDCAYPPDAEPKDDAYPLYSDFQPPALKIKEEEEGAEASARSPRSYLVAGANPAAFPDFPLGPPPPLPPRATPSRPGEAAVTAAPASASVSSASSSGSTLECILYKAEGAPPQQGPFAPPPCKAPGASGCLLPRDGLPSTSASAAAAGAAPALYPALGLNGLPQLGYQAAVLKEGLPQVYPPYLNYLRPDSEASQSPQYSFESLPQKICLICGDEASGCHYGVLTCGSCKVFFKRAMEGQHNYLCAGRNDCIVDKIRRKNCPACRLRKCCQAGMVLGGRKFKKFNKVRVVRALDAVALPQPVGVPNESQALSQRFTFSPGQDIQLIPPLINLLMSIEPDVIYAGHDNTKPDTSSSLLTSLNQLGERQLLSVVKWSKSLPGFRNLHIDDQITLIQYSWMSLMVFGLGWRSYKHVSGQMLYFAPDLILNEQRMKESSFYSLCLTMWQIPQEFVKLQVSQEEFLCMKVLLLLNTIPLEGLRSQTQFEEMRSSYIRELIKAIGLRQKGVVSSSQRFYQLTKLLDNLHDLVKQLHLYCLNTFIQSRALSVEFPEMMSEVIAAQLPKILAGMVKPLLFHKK
How it was run: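 PR-UAS-bla HEK 293T cells (beta-lactamase reporter under UAS) in 2% charcoal-stripped FBS, dosed with 23 nL compound after 6 hr, incubated 16hr at 37C. LiveBLAzer B/G FRET substrate added, fluorescence read after 2 hours.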

[3] = biological target: Progesterone receptor (Homo sapiens) (UniProt P06401); assay: qHTS assay to identify small molecule antagonists of the progesterone receptor (PR) signaling pathway (AID 1346795; active = well fitted inhibition curve with a large enough effect in the signal ratio in the repeat runs, not every such curve was filed as active; the % refers to the signal ratio)
How it was run: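 PR-UAS-bla HEK293T cells with beta-lactamase reporter under UAS control, in 2% charcoal-stripped FBS, treated with compounds plus 1 nM promegestone (R5020, final) for 16 hr at 37C. Read-out: FRET beta-lactamase substrate fluorescence after 2 hr at room temperature.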

[4] = qHTS assay to identify small molecule antagonists of the progesterone receptor (PR) signaling pathway - cell viability counter screen (AID 1346798); note: series mostly up to about 92 µM; nearly all actives have a fitted effect of over 50% in size
How it was run: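 PR-UAS-bla HEK293T cells, 3,000/well in 2% charcoal-stripped FBS medium, dosed with compounds plus R5020 agonist and incubated 16 h at 37C. Viability then measured in the same wells by CellTiter-Glo luminescence after 30 min at RT.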

[5] = qHTS assay to identify small molecule agonists of the progesterone receptor (PR) signaling pathway - cell viability counter screen (AID 1346799; calls by dose curve; note: nearly all actives have a fitted effect of over 45% in size)
How it was run: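 Counter screen in the PR-UAS-bla HEK293T wells (2% charcoal-stripped FBS, 16 h compound exposure at 37 C) after the bla read. CellTiter-Glo added, 30 min at room temperature, luminescence read as cell viability.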

[6] = qHTS assay to identify small molecule antagonists of the TGF-beta/Smad signaling pathway - cell viability counter screen (AID 1346824); note: nearly all actives have a fitted effect of over 50% in size
How it was run: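 SBE-bla HEK 293T cells were plated overnight at 37 C, then given compounds in DMSO plus TGF-beta1 (added as 0.25 ng/mL solution) for 5 hr. After the bla read, CellTiter-Glo was added to the same wells and luminescence read after 30 min at room temperature.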

[7] = qHTS assay to identify small molecule agonists of the TGF-beta/Smad signaling pathway - cell viability counter screen (AID 1346829); note: top concentration of the series differs between compounds; nearly all actives have a fitted effect of over 45% in size
How it was run: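 Luminescence from CellTiter-Glo, read after a 30 min room-temperature incubation, gives cell viability of SBE-bla HEK 293T cells treated 5 hr with compounds at 37 C.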

[8] = qHTS assay to identify small molecule agonists of the TGF-beta/Smad signaling pathway (AID 1346859; active = well fitted activation curve with a large enough effect in the signal ratio in the repeat runs, not every such curve was filed as active; the % refers to the signal ratio; note: series mostly up to about 77 µM)
How it was run: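 SBE-bla HEK293T cells plated overnight, then compound exposure for 5 h at 37 C. Beta-lactamase reporter read with LiveBLAzer B/G FRET substrate after 2 h at room temperature, fluorescence at 405 nm excitation, 460/530 nm emission.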

[9] = biological target: Thyrotropin-releasing hormone receptor (Homo sapiens) (UniProt P34981); assay: qHTS assay to identify small molecule antagonists of the thyrotropin-releasing hormone receptor (TRHR) signaling pathway (AID 1346877; active = well fitted inhibition curve with a large enough effect in the repeat runs, not every such curve was filed as active; note: series mostly up to about 51 µM)
Thyrotropin-releasing hormone receptor (Homo sapiens), sequence (P34981 whole entry, looked up): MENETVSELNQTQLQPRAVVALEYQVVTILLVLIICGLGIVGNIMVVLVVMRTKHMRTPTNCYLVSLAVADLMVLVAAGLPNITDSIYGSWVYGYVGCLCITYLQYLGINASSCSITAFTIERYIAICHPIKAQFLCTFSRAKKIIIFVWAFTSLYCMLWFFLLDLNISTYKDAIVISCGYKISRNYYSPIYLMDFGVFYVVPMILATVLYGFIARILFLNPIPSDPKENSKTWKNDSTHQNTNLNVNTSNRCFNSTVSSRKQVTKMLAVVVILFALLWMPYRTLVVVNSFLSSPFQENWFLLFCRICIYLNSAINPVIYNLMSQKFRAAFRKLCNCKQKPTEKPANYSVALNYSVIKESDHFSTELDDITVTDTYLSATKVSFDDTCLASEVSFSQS
How it was run: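 Following an 18 h incubation at 37 °C and a 2 h calcium dye load, TRHR-HEK293 cells were exposed to compound (5 min, room temperature) and challenged with TRH, 1 nM final.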

[10] = biological target: Thyrotropin-releasing hormone receptor (Homo sapiens) (UniProt P34981); assay: qHTS assay to identify small molecule agonists of the thyrotropin-releasing hormone receptor (TRHR) signaling pathway (AID 1346891; calls by dose curve; note: series mostly up to about 58 µM)
How it was run: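 HEK293 cells expressing TRHR plated 18 h at 37 C/5% CO2, calcium dye-loaded 2 h at 37 C, then compound added (agonist mode); kinetic calcium fluorescence read 3 min at 1 s intervals; 15 concentrations in triplicate.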

[11] = Human pregnane X receptor (PXR) small molecule agonists, qHTS cell viability counter screen (AID 1346977); note: nearly all actives have a fitted effect of over 50% in size
How it was run: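 PXR-Luc HepG2 cells (2,000/well, 5% charcoal-stripped FBS) preincubated 5 hr, then exposed to compounds 24 hr at 37 C. Viability read in the same wells by CellTiter-Fluor fluorescence, reagent added at 23 hr, 1 hr incubation.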

[12] = Caspase-3/7 induction in HepG2 cells by small molecules, qHTS assay (AID 1346978); note: nearly all actives have a fitted effect of over 15% in size
How it was run: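 Wild-type HepG2 cells (2,000/well) were settled 5 h at 37 C, 5% CO2, then exposed to compounds in DMSO for 17 h. Caspase-3/7 activity was read by luminescence 30 min after adding Caspase-Glo 3/7 reagent at room temperature.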

[13] = Caspase-3/7 induction in CHO-K1 cells by small molecules, qHTS cell viability counter screen (AID 1346979); note: nearly all actives have a fitted effect of over 35% in size
How it was run: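 Wild-type CHO-K1 cells (1,500/well) treated with compound after 5 h plating; after 16 h at 37C, viability read as CellTiter-Fluor fluorescence following 1 h reagent incubation, in the same wells as the caspase read.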

[14] = Caspase-3/7 induction in CHO-K1 cells by small molecules, qHTS assay (AID 1346980); note: nearly all actives have a fitted effect of over 15% in size
How it was run: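 Wild-type cells were seeded at 1,500 per well and settled 5 hr at 37 C, 5% CO2, then exposed to DMSO-dissolved compounds for 17 hr. Caspase-Glo 3/7 reagent was added, and luminescence was read after 30min at room temperature.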

[15] = Caspase-3/7 induction in HepG2 cells by small molecules, qHTS cell viability counter screen (AID 1346981); note: series mostly up to about 92 µM; nearly all actives have a fitted effect of over 30% in size
How it was run: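 Viability determined by CellTiter-Fluor fluorescence in HepG2 wells also used for the luminescent Caspase-Glo 3/7 read. Compounds were present for 16 hr at 37 C, 5% CO2 before reagent addition.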

[16] = biological target: Nuclear receptor subfamily 1 group I member 2 (Homo sapiens) (UniProt O75469); assay: Human pregnane X receptor (PXR) small molecule agonists, qHTS assay (AID 1346982); note: nearly all actives have a fitted effect of over 35% in size; note: potency is the fitted concentration of half-maximal effect
Nuclear receptor subfamily 1 group I member 2 (Homo sapiens), sequence (O75469 whole entry, looked up): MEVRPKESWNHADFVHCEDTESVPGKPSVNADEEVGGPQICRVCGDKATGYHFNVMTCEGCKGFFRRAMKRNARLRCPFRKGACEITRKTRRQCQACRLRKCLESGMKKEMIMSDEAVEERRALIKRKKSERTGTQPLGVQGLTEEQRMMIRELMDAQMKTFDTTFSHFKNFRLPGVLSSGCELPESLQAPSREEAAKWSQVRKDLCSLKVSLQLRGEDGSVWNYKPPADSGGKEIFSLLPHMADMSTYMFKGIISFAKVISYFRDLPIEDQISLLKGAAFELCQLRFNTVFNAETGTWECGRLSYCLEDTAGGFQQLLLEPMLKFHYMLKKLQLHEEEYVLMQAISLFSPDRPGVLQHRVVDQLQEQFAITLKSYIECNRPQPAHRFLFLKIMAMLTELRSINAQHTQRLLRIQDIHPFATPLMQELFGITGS
How it was run: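 Compound-induced hPXR transactivation of a CYP3A4 luciferase reporter was scored in HepG2 PXR-Luc cells over 24 hr at 37 C, 5% CO2, by luminescence.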

[17] = biological target: Nuclear receptor subfamily 1 group I member 2 (Homo sapiens) (UniProt O75469); assay: CYP3A4 induction through human pregnane X receptor (PXR) by small molecules, qHTS assay (AID 1346984); note: nearly all actives have a fitted effect of over 40% in size
How it was run: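 Readings come from a luciferase reporter: DPX-2 cells, which are HepG2 cotransfected with PXR and a CYP3A4-promoter construct, were exposed to test compounds for 24 h at 37C before One-Glo detection.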

[18] = biological target: Nuclear receptor subfamily 1 group I member 2 (Homo sapiens) (UniProt O75469); assay: Human pregnane X receptor (PXR) activation by small molecules, qHTS assay (AID 1346985); note: nearly all actives have a fitted effect of over 40% in size
How it was run: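 DPX-2 cells (HepG2 co-transfected with a PXR response element and a CYP3A4-promoter luciferase construct) were seeded at 2,000 per well, rested 5 hr at 37C, then exposed to DMSO-dissolved compounds for 24 hr. Activation was read as luciferase luminescence.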

[19] = biological target: Thyrotropin receptor (Homo sapiens) (UniProt P16473); assay: qHTS assay to identify small molecule antagonists of the thyroid stimulating hormone receptor (TSHR) signaling pathway (AID 1259385; calls by dose curve; note: nearly all actives have a fitted effect of over 20% in size)
Thyrotropin receptor (Homo sapiens), sequence (P16473 whole entry, looked up): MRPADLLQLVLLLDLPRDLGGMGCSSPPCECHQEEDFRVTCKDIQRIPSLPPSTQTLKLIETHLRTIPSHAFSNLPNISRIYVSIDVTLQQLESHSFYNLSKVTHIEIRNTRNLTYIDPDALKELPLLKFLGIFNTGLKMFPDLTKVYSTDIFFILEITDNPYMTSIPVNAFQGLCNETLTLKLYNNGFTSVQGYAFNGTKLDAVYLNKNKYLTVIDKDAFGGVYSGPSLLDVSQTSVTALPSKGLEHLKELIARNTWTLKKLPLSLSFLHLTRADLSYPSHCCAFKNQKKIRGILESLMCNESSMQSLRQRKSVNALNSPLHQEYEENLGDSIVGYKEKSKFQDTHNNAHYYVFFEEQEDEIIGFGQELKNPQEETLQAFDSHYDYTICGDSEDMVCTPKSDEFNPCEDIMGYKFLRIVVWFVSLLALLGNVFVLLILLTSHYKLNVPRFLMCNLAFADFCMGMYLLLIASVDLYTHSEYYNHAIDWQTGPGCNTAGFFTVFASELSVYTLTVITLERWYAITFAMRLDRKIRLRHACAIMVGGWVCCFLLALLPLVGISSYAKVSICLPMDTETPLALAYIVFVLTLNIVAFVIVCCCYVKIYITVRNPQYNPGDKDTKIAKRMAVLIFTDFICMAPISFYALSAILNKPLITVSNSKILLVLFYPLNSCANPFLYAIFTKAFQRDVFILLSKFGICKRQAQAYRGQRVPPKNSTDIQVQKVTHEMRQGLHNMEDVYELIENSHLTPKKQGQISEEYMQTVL
How it was run: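 TSHR-HEK293 cells were plated and held 18 h at 37C/5% CO2, then given compound plus Ro20-1724 and stimulated with TSH at 1.5 ng/mL final. After 30 min at room temperature, cAMP was detected with cAMP-d2/anti-cAMP-cryptate (1 h) by fluorescence.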

[20] = biological target: Nuclear receptor subfamily 1 group I member 2 (Rattus norvegicus) (UniProt Q9R1A7); assay: Rat pregnane X receptor (rPXR) activation by small molecules, qHTS assay (AID 1346983); conditions: rPXR luciferase reporter cells, One-Glo luminescence, 24 h; active compounds read high; note: nearly all actives have a fitted effect of over 20% in size
Nuclear receptor subfamily 1 group I member 2 (Rattus norvegicus), sequence (Q9R1A7 whole entry, looked up): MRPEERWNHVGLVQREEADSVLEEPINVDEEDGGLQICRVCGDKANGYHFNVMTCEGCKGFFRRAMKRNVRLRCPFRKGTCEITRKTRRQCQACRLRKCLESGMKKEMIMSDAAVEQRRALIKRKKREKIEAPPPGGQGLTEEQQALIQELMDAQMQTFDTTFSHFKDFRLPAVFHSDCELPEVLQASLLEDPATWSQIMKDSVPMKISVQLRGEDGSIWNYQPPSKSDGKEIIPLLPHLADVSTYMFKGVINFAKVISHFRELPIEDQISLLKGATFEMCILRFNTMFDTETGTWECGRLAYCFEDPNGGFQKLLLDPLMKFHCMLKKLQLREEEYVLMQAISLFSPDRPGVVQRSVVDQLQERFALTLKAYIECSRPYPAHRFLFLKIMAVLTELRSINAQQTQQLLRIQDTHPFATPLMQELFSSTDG
How it was run: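 Cell-based rPXR luciferase reporter assay, 2,000 cells per well, rested 5hr at 37 C before compound addition in DMSO, then 24 hr at 37 C. One-Glo reagent was added and luminescence read after 30 min at room temperature.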

| SMILES | Potency [1] | Potency [2] | Potency [3] | Potency [4] | Potency [5] | outcome [6] | outcome [7] | outcome [8] | outcome [9] | outcome [10] | Potency [11] | Potency [12] | Potency [13] | outcome [14] | Potency [15] | Potency [16] | Potency [17] | Potency [18] | outcome [19] | max activation [20] |
| --- | --- | --- | --- | --- | --- | --- | --- | --- | --- | --- | --- | --- | --- | --- | --- | --- | --- | --- | --- | --- |
| COc1cc(C(=S)N2CCOCC2)cc(OC)c1OC | inactive | inactive | inactive | inactive | inactive | inactive | inactive | inactive | inactive | inactive | inactive | inactive | inactive | inactive | inactive | inactive | inactive | inactive |  |  |
| C=C1CC/C=C(\C)CC[C@@H]2[C@@H]1CC2(C)C | inactive |  |  | inactive | inactive | inactive | inactive | inactive |  |  | inactive | inactive |  | inactive | inactive | inactive |  |  | inactive |  |
| NNc1nnc(NN)c2ccccc12 | inactive |  |  | inactive | inactive |  | inactive | inactive | inactive | inactive | inactive |  | inactive |  | inactive |  | inactive | inactive | inactive |  |
| Nc1ccc(S(=O)(=O)Nc2ccc(Cl)nn2)cc1 | inactive | inactive | inactive | inactive | inactive | inactive | inactive | inactive | inactive | inactive | inactive | inactive |  | inactive | inactive | inactive | inactive | inactive |  |  |
| CC(C)(C)OC(=O)c1ccc(O)cc1 | inactive | inactive |  | inactive |  |  | inactive | inactive | inactive | inactive |  | inactive |  |  | inactive | 27.3 µM (active) |  |  | inactive |  |
| CCOC(=O)CC(=O)c1ccccc1 | inactive | inactive |  |  | inactive | inactive | inactive | inactive | inactive | inactive | inactive | inactive | inactive | inactive | inactive | 68.6 µM (active) |  |  | inactive |  |
| NS(=O)(=O)c1cc2c(cc1Cl)CN(C1CCCCC1)C2=O | inactive | inactive | inactive | inactive | inactive | inactive | inactive | inactive | inactive | inactive | inactive | inactive | inactive | inactive | inactive | 29.8 µM (active) |  |  |  |  |
| O=C1c2ccccc2C(=O)C1c1ccccc1 | inactive | inactive | inactive | inactive | inactive | inactive | inactive | inactive | inactive | inactive | inactive | inactive | inactive | inactive | inactive | inactive | inactive | inactive |  | -1.16% |
